EP2 modulator: EP2 receptor modulators, cAMP readout, primary screen, cell-based, HTRF cAMP, PGE2 stimulation; EP2-expressing cells, cAMP HTRF FRET, PGE2 co-stimulation; 0.83% of 260,000 active; AID 940, 2007; induction, % at 25 µM;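 active = compounds whose cAMP rise, as percent of the full-agonist control response, exceeds 60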;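 also: rat C6 glioma line stably carrying human EP2 under a CMV promoter; the protocol text gives 20 µM as final concentration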
Hck Nef HTS: inhibitors of Nef-activated human Hck kinase, primary screen, biochemical, Z-Lyte FRET, 384-well, Hck-YEEI; inhibition, % at 20 µM; Tyrosine-protein kinase HCK (Homo sapiens), P08631; 0.68% of 220,000 active; Recombinant Hck-YEEI plus Nef, Z-Lyte FRET kinase assay;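 active = Hck-Nef kinase inhibition above about 50%, limit read from the data; inactive = inhibition below that limit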
Arbovirus anti: antivirals against arbovirus infection, primary screen, cell-based, full library, 10K replicate subset; arbovirus infection cell-based antiviral screen; inhibition, % at 10 µM; 0.37% of 200,000 active; AID 1251, 2008; in the data active = inhibition above about 30%
PGE2 EP2 inh: human EP2 receptor antagonists, primary screen, TR-FRET cAMP, C6 glioma cells | C6 glioma cells expressing human EP2; cells stimulated with saturating PGE2 | inhibition, % at 25 µM | 0.52% of 260,000 active | Prostaglandin E2 receptor EP2 subtype (Homo sapiens), P43116;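 active = percent inhibition above 40 after rounding to a whole number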;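 also: rat C6 glioma host cells with rolipram phosphodiesterase inhibitor present; the protocol text gives 20 µM as final concentration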
p97 ATPase inh: inhibitors of human p97 ATPase, primary screen, biochemical. AID 1481, 2009. 0.42% of 220,000 active. Transitional endoplasmic reticulum ATPase (Homo sapiens), P55072. recombinant p97 ATPase, Kinase-Glo ATP luminescence, 3 h. inhibition, % at 8 µM; in the data active = inhibition above about 15%
Target sequence (P55072 whole entry, looked up): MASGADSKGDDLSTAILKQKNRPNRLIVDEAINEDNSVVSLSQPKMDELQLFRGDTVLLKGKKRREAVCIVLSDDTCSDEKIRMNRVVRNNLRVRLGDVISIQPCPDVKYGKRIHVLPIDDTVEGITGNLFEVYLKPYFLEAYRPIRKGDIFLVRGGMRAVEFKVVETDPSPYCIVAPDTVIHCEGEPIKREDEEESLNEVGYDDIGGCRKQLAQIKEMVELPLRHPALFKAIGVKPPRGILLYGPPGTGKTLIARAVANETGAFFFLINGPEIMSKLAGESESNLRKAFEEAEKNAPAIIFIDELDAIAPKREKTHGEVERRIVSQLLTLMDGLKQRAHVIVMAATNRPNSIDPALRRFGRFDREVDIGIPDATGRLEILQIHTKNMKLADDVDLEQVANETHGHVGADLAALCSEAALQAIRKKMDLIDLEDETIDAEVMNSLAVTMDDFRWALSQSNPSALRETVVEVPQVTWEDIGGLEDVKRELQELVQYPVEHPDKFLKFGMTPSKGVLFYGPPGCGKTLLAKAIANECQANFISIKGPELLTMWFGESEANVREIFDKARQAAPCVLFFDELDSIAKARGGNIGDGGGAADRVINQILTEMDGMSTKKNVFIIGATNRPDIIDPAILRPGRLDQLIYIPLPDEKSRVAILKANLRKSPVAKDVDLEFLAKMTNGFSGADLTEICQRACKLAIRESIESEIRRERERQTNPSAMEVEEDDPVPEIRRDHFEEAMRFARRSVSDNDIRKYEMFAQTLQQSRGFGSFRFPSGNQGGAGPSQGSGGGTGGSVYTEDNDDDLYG
Numbers stand for hits; ! = not confirmed by another sample. Rows were chosen to be rich in hits. Some 2.4% of all compounds tested hit in one or more screens of this group.

For COc1cccc(/C(O)=C2/C(=O)C(=O)N(CCN(C)C)C2c2ccc(O)c(OC)c2)c1 (stereo unspecified) the results were EP2 modulator inactive and PGE2 EP2 inh inactive.
Screening CC(=O)c1cccc2c(O)c(C3=Nc4ccccc4C3=O)[nH]c12 returned EP2 modulator inactive, Hck Nef HTS inactive, Arbovirus anti inactive, PGE2 EP2 inh 47.4 and p97 ATPase inh inactive.
Screening COc1ccc(C)cc1NC(=O)C1COc2ccccc2O1 (stereo unspecified) returned EP2 modulator inactive, Hck Nef HTS inactive, Arbovirus anti 50, PGE2 EP2 inh inactive and p97 ATPase inh inactive.
N=c1c(C(=O)NCC2CCCO2)cc2c(=O)n3ccccc3nc2n1Cc1cccnc1 (stereo unspecified) was read as EP2 modulator inactive, Hck Nef HTS 128.2, Arbovirus anti inactive, PGE2 EP2 inh inactive and p97 ATPase inh inactive.
`COC(=O)C1=C(C)N(Cc2ccco2)C(=O)N[C@@H]1c1cccc(C(F)(F)F)c1` gave EP2 modulator inactive, Hck Nef HTS inactive, Arbovirus anti 31.7 and p97 ATPase inh inactive.
For O=C1c2ccccc2C(=O)c2c(Nc3cc4c5c(ccc6c7ccc8c9c(cc(Nc%10cccc%11c%10C(=O)c%10ccccc%10C%11=O)c(c3c56)c97)-c3ccccc3C8=O)C(=O)c3ccccc3-4)cccc21 the results were EP2 modulator inactive and PGE2 EP2 inh 44.
COc1ccc(-c2oc3ncn(CCN4CCOCC4)c(=N)c3c2-c2ccc(OC)cc2)cc1 was read as EP2 modulator inactive, Hck Nef HTS inactive, Arbovirus anti inactive, PGE2 EP2 inh inactive and p97 ATPase inh inactive.
For CC(C)(C)n1nnnc1C(c1ccc(Cl)cc1)N1CCCc2ccccc21 (stereo unspecified) the results were EP2 modulator inactive, Hck Nef HTS inactive, Arbovirus anti inactive, PGE2 EP2 inh inactive and p97 ATPase inh inactive.
Screening Oc1c(Cl)cc(C(c2cc(Cl)c(O)c(Cl)c2)C(c2cc(Cl)c(O)c(Cl)c2)c2cc(Cl)c(O)c(Cl)c2)cc1Cl returned EP2 modulator inactive and PGE2 EP2 inh 49.
Cc1cccn2c(=O)c3cc(C(=O)NCC4CCCO4)c(=N)n(Cc4cccnc4)c3nc12 (stereo unspecified) was read as EP2 modulator inactive, Hck Nef HTS 118.5, Arbovirus anti inactive, PGE2 EP2 inh inactive and p97 ATPase inh inactive.
Screening CCCN1C2CCCC1CC(NC(=O)Nc1cc(C)cc(C)c1)C2 (stereo unspecified) returned EP2 modulator inactive and PGE2 EP2 inh inactive.
Screening CCCn1c(C)cc(C(=O)COc2ccc(C)nc2[N+](=O)[O-])c1C returned EP2 modulator inactive, Hck Nef HTS inactive, Arbovirus anti inactive, PGE2 EP2 inh inactive and p97 ATPase inh inactive.
COc1cccc(C2C(C(C)=O)=C(O)C(=O)N2CC#N)c1 (stereo unspecified) was read as EP2 modulator inactive and PGE2 EP2 inh inactive.
CC(C)=CCc1c(O)cc(O)c2c(=O)c3c(CC=C(C)C)c(O)ccc3oc12 was read as PGE2 EP2 inh 41.9.
`COc1ccc2[nH]c3c(N4CCN(Cc5ccc6c(c5)OCO6)CC4)ncnc3c2c1` gave EP2 modulator inactive, Hck Nef HTS inactive, Arbovirus anti inactive, PGE2 EP2 inh 60 and p97 ATPase inh inactive.
For COc1ccccc1CN1CCc2c(nc(N3CC(C)OC(C)C3)[nH]c2=O)C1 (stereo unspecified) the results were EP2 modulator inactive.
`Cc1ccccc1OCCn1c(=O)sc2ccccc21` gave EP2 modulator 63!, Hck Nef HTS inactive, Arbovirus anti inactive, PGE2 EP2 inh inactive and p97 ATPase inh inactive.
Screening CC(C)Cn1c2c(c(O)c(C(=O)Nc3nc4ccccc4s3)c1=O)CCCC2 returned EP2 modulator inactive, Hck Nef HTS inactive, PGE2 EP2 inh inactive and p97 ATPase inh inactive.
Screening Nc1cc(-c2cccs2)nn(CC(=O)Nc2ccc(F)cc2)c1=O returned EP2 modulator inactive and PGE2 EP2 inh inactive.
For Cc1c(Cc2ccccc2)c(=O)oc2c(CN(C)C)c(O)c(Cl)cc12 the results were EP2 modulator inactive, Hck Nef HTS 116, Arbovirus anti inactive, PGE2 EP2 inh inactive and p97 ATPase inh inactive.
CCc1nc2sc3c(=O)[nH]cnc3c2c2c1CSC(C)(C)C2 was read as EP2 modulator inactive, Hck Nef HTS inactive, PGE2 EP2 inh inactive and p97 ATPase inh inactive.
Screening CCc1ccc(CC2S/C(=C(\C#N)C(C)=O)NC2=O)cc1 (stereo unspecified) returned EP2 modulator inactive, Hck Nef HTS inactive, Arbovirus anti 33, PGE2 EP2 inh inactive and p97 ATPase inh inactive.
Screening O=c1c2ccccc2nc(-c2ccco2)n1Cc1ccccc1 returned EP2 modulator inactive, Hck Nef HTS inactive, Arbovirus anti inactive, PGE2 EP2 inh inactive and p97 ATPase inh inactive.
For COc1ccc(-c2nc3c4ccccc4ccn3c2CN2CCCCC2)cc1OC the results were EP2 modulator 64, Hck Nef HTS inactive, PGE2 EP2 inh inactive and p97 ATPase inh inactive.
Screening CCC(CN1CCCCC1)NC(=O)Cc1csc(-c2ccccc2F)n1 (stereo unspecified) returned EP2 modulator inactive and PGE2 EP2 inh inactive.
COc1ccc(C2=CC3=CC(=O)C(C)(O)C(=O)C3=CO2)cc1 (stereo unspecified) was read as PGE2 EP2 inh inactive.
CCN(CC)S(=O)(=O)c1ccc(OC)c(NC(=O)c2cc3c(=O)n4ccccc4nc3s2)c1 was read as EP2 modulator inactive, Hck Nef HTS inactive, Arbovirus anti inactive, PGE2 EP2 inh inactive and p97 ATPase inh inactive.
For COc1ccc(C2(C(=O)N3CCCC(c4ncncc4S(C)(=O)=O)C3)CC2)cc1 (stereo unspecified) the results were EP2 modulator inactive.
`O=C(/C=C/NNC(=O)c1ccncc1)c1ccccc1` gave EP2 modulator inactive and PGE2 EP2 inh inactive.
Nc1c(C(=O)OCC2CCCO2)c2nc3ccccc3nc2n1-c1ccc2c(c1)OCCO2 (stereo unspecified) was read as EP2 modulator inactive, Hck Nef HTS inactive, Arbovirus anti inactive, PGE2 EP2 inh 80 and p97 ATPase inh inactive.
For CC(C)CCOc1ccc(/C=C2\CCn3c2nc2cc(C(=O)O)ccc2c3=O)cc1 the results were EP2 modulator inactive, Hck Nef HTS inactive, Arbovirus anti 37.8, PGE2 EP2 inh inactive and p97 ATPase inh inactive.
CCCOC(=O)Cc1n[nH]c(=O)[nH]c1=O was read as EP2 modulator inactive, Hck Nef HTS inactive, Arbovirus anti inactive, PGE2 EP2 inh inactive and p97 ATPase inh inactive.
Screening Cc1ccccc1/C=C\c1nc2ccccc2c(=O)n1Cc1ccccc1 returned EP2 modulator 62.7, Hck Nef HTS inactive, Arbovirus anti inactive, PGE2 EP2 inh inactive and p97 ATPase inh inactive.
Screening Cc1cc(NCC(C)(C)CN(C)C)n2nc(C)c(-c3cccs3)c2n1 returned EP2 modulator inactive.
`CSc1ccc2c(c1)N(CCCN(C)C)c1ccccc1S2` gave EP2 modulator inactive and PGE2 EP2 inh inactive.
`C/C(=N\[N-]C(=[SH+])SCc1ccccc1)c1ccccn1.[Cl][Cu]` gave EP2 modulator inactive and PGE2 EP2 inh 88.
For COc1ccc(/C(O)=C2/C(=O)C(=O)NC2c2ccc(F)cc2)cc1OC (stereo unspecified) the results were EP2 modulator 70 and PGE2 EP2 inh inactive.
`CCC(c1nnnn1C(C)(C)CC)N(Cc1ccccc1)Cc1cc2cc(C)c(C)cc2[nH]c1=O` (stereo unspecified) gave EP2 modulator inactive and PGE2 EP2 inh inactive.
